Laboratory results published in PubChem BioAssay (Tox21).
Inconclusive results are not listed. Entries that show only a call come without a potency. A number with no mark means an inactive call. Calls of active or inactive are those of the source. Calls follow the shape of the dose curve; as a rule, active = well fitted curve in the direction sought with a large enough effect in the repeat runs; inconclusive = weak or mixed curves; inactive = no such curve, though single readings can be large; an effect the other way counts as inactive or inconclusive.

Columns and labels:
[1] = molecular target: Cytochrome P450 2C19 (Homo sapiens) (UniProt P33261); test: Cytochrome P450 Family 2 Subfamily C Member 19 (CYP2C19) small molecule antagonists: luciferase reporter qHTS assay (AID 1671197); also: nearly all actives have a fitted effect of over 65% in size; also: potency is read from the fitted curve at half-maximal effect; as to activity change, negative = inhibition: series mostly up to about 120 µM
Method in brief: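 Relative luminescence units recorded 20 min after the detection reagent stopped a 1 h, 37C CYP2C19 reaction on proluciferin substrate, which was started by NADPH regeneration following 10 min room-temperature compound preincubation; ketoconazole positive control.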

[2] = molecular target: Cytochrome P450 1A2 (Homo sapiens) (UniProt P05177); test: Cytochrome P450 Family 1 Subfamily A Member 2 (CYP1A2) small molecule antagonists: luciferase reporter qHTS assay (AID 1671199); also: nearly all actives have a fitted effect of over 50% in size; also: potency is read from the fitted curve at half-maximal effect; as to activity change, negative = inhibition: series mostly up to about 120 µM
Method in brief: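 Quantitative high-throughput format using the P450-Glo CYP1A2 system. Reaction initiated by NADPH regeneration solution, 1 h at room temperature, then stopped with detection reagent; luminescence measured 20 min later.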

[3] = molecular target: Voltage-gated inwardly rectifying potassium channel KCNH2 (Homo sapiens) (UniProt Q12809); test: Human Ether-a-go-go-Related Gene (hERG) channel small molecule antagonists: fluorescence cell-based qHTS assay (AID 1671200);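 also: hERG-expressing U2OS cells given a thallium stimulus after FluxOR II dye loading; series mostly up to about 77 µM; nearly all actives have a fitted effect of over 50% in size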
Method in brief: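 Cell line hERG-U2OS; dye FluxOR II, 1 h RT dark; Tl+ stimulus; ex 480/em 540 nm, read each second for 2 min.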

[4] = molecular target: Cytochrome P450 3A4 (Homo sapiens) (UniProt P08684); test: Cytochrome P450 Family 3 Subfamily A Member 4 (CYP3A4) small molecule antagonists: luciferase reporter qHTS assay (AID 1671201); also: nearly all actives have a fitted effect of over 50% in size; also: potency is read from the fitted curve at half-maximal effect; as to activity change, negative = inhibition: series mostly up to about 120 µM
Method in brief: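 Room-temperature assay throughout: 10 min compound–enzyme/substrate preincubation, 1 h reaction after NADPH regeneration solution, 20 min detection. Luciferin formed from proluciferin substrate is quantified by luminescence.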

Chain of Cytochrome P450 1A2 (Homo sapiens) (P05177 whole entry, looked up): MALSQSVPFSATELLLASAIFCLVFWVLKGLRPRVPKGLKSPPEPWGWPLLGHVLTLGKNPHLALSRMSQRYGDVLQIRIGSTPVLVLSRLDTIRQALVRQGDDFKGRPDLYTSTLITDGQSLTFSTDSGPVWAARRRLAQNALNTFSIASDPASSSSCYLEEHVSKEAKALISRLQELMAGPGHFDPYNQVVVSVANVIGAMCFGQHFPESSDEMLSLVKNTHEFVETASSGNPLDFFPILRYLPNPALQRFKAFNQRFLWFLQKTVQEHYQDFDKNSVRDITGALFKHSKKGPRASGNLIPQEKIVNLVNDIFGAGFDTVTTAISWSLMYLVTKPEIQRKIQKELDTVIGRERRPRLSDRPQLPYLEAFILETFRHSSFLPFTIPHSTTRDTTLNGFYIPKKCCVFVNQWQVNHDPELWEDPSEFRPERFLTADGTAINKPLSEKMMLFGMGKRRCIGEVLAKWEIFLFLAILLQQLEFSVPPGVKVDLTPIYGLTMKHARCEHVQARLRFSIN
Chain of Cytochrome P450 3A4 (Homo sapiens) (P08684 whole entry, looked up): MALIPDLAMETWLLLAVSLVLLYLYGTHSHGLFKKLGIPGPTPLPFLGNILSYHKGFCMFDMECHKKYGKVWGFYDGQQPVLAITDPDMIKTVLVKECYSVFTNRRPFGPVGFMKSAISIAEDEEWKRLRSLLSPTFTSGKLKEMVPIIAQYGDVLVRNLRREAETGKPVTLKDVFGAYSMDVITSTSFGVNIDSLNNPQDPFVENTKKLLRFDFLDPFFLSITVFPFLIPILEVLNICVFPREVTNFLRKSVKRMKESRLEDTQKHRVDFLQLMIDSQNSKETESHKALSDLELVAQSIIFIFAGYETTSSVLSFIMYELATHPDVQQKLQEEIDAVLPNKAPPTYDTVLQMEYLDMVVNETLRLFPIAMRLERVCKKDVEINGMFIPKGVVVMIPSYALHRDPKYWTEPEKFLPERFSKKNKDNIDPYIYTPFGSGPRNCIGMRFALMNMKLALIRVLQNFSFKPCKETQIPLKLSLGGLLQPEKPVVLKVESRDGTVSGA
Chain of Cytochrome P450 2C19 (Homo sapiens) (P33261 whole entry, looked up): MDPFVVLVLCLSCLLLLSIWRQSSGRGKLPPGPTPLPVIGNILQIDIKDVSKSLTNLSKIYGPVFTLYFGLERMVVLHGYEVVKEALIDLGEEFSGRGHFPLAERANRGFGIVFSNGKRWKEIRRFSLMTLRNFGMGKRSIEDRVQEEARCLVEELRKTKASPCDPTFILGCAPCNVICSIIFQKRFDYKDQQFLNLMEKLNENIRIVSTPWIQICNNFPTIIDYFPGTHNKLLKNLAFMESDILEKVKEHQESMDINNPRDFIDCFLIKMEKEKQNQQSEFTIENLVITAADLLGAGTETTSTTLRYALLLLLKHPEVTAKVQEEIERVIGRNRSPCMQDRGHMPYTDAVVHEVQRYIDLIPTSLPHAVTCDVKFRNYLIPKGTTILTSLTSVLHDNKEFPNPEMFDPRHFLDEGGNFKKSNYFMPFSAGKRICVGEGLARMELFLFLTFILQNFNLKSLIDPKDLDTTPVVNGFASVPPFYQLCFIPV
Chain of Voltage-gated inwardly rectifying potassium channel KCNH2 (Homo sapiens) (Q12809 whole entry, looked up): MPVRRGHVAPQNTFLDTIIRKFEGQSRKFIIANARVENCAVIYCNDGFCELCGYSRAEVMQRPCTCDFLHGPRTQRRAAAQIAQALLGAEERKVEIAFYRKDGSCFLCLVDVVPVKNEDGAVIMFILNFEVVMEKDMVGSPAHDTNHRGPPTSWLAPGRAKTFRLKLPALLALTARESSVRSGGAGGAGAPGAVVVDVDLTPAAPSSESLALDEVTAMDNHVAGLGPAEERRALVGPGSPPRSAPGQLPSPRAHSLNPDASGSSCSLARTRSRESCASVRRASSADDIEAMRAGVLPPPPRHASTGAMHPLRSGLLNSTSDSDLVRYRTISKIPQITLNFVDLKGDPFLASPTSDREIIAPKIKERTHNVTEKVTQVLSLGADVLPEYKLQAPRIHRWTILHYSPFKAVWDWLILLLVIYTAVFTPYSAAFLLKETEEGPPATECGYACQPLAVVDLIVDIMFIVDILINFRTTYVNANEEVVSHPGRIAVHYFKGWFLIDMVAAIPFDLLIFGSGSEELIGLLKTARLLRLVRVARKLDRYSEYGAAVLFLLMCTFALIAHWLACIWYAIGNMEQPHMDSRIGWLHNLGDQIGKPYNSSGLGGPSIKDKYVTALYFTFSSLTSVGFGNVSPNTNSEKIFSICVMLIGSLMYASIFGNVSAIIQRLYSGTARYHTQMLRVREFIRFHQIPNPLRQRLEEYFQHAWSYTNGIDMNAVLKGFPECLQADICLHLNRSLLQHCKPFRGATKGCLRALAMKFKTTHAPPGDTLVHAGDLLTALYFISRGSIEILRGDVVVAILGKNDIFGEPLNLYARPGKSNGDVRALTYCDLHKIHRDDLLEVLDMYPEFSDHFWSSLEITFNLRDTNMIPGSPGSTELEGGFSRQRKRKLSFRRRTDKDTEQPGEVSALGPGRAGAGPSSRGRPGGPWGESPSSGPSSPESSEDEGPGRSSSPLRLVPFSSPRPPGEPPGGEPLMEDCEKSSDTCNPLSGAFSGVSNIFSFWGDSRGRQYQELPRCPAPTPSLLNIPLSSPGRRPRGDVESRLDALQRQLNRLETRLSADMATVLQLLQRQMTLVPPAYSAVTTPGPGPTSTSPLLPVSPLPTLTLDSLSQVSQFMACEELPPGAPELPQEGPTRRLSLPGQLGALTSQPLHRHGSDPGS

Row | SMILES | Potency [1] | Potency [2] | Potency [3] | Potency [4] | activity change, negative = inhibition [3]
1 | O=[N+]([O-])c1cc(Cl)c(Cl)c(Cl)c1Cl | 39.8 µM (active) | 2.24 µM (active) | inactive | inactive | 
2 | O=C(Oc1ccccc1)c1ccccc1C(=O)Oc1ccccc1 | 15.9 µM (active) | 5.64 µM (active) |  | inactive | 
3 | CCCC(c1cc(C(C)(C)C)c(O)cc1C)c1cc(C(C)(C)C)c(O)cc1C | 9.05 µM (active) |  | inactive | 5.09 µM (active) | 
4 | Cc1ccc2oc(CN(Cc3ccccc3)C(=O)Nc3c(F)cc(F)cc3F)c(-c3ccc(Cl)cc3)c2c1 | 10.9 µM (active) | 54.6 µM (active) | inactive | 2.44 µM (active) | 
5 | N=C1N=C(N)c2ccccc21 | inactive |  | inactive | inactive | 
6 | CCN1/C(=C/C=C/c2sc3ccccc3[n+]2CC)Sc2ccccc21 | 19 µM (active) |  |  | 6.01 µM (active) | -25.3% [at 15.8 µM]
7 | CO[Si](CCCNc1ccccc1)(OC)OC | inactive | inactive | inactive | 25.2 µM (active) | 
8 | CCCC/C=C/CCCCO | inactive | inactive | inactive | inactive | 
9 | CCCCN(CCCC)C(=O)N(CCCC)CCCC | inactive |  |  | 5.03 µM (active) | 
10 | CCc1cc(Cc2cc(CC)c(N)c(CC)c2)cc(CC)c1N | 0.71 µM (active) | 10 µM (active) | inactive | 0.633 µM (active) | 
11 | CCN(CCC#N)c1ccc(N=Nc2c(Cl)cc([N+](=O)[O-])cc2Cl)cc1 | inactive |  |  | inactive | 
12 | COc1cc(/C=C/C(=O)O[C@H]2CC[C@]34C[C@]35CC[C@]3(C)[C@@H]([C@H](C)CCC=C(C)C)CC[C@@]3(C)[C@@H]5CC[C@H]4C2(C)C)ccc1O | inactive |  |  | inactive | 
13 | CSc1cnc(C)cn1 | inactive |  | inactive | inactive | 
14 | CCC(C)(C)C1CCCCC1OC(C)=O (configuration not stated) | inactive |  |  | inactive | 
15 | O=C(Nc1cccc(Cl)c1)OCC#CCCl | 8.94 µM (active) | 1.78 µM (active) |  | 7.1 µM (active) | 
16 | NNc1nc(-c2ccccc2)cs1 | 9.19 µM (active) | 0.651 µM (active) | inactive | 5.8 µM (active) | 
17 | COc1ccc(C(=O)/C(Br)=C\C(=O)O)cc1 | 35.6 µM (active) |  | inactive |  | 
